Type in all cases: functional
Test [1] relates to Plasmodium falciparum. Kind of test: GSK_TCMDC: Inhibition of Plasmodium falciparum 3D7 in whole red blood cells, using parasite LDH activity as an index of growth. Test compounds present at 2uM.
In test [2] the test system is Plasmodium falciparum. Briefly: GSK_TCMDC: Inhibition of Plasmodium falciparum Dd2 in whole red blood cells, using parasite LDH activity as an index of growth. Test compounds present at 2uM.
A further test deals with HepG2. Briefly: GSK_TCMDC: Percent inhibition of human HepG2 cell line. Test compounds present at 10uM.

In ChEMBL document CHEMBL1157539, “Thousands of chemical starting points for antimalarial lead identification” (Nature, 2010) one finds Inhibition data, which are given here for eleven molecules.

Broadly, the Inhibition is the share of the control response that was lost under treatment. Read a low Inhibition as a response near the control.

`COC1CCC(C(=O)Nc2ccc(-c3cccc(-c4nc5cccc(C)c5[nH]4)c3)cc2)CC1` (stereo not drawn): the Inhibition was determined as 97% with Plasmodium falciparum [1], 60% with Plasmodium falciparum [2] and 89% in the test on HepG2.

As for `CCOc1ccc(Nc2nc(N)c3ccccc3n2)cc1.Cl`, the Inhibition with Plasmodium falciparum [1] amounted to 90%; in the test on Plasmodium falciparum [2], 6%; with HepG2 it was 28%.

Regarding `Cc1nc(-c2ccc(-c3ccc(C(=O)Nc4ccc(I)c(OCCN5CCCC5)c4)cc3)c(C)c2)no1.Cl`, the Inhibition in the test on Plasmodium falciparum [1] is 95%; in the test on Plasmodium falciparum [2], 35%; with HepG2 it was 96%.

Regarding `CC(C)N1CCC(NCc2ccc(-c3ccc(Cl)cc3)cc2)CC1`, the values for the Inhibition in the test with Plasmodium falciparum [1], in the test with Plasmodium falciparum [2] and with HepG2 were 99%, 48% and 50%, respectively.

With `O=C(CCCCCNC(=O)c1ccc(O)c(-c2ccc(Cl)c(Cl)c2)c1)NCCN1CCCC1`, the Inhibition is 90% in the test with Plasmodium falciparum [1], 2% with Plasmodium falciparum [2] and 0% with HepG2.

As to `O=C(Nc1ccc(Cl)cc1)OCCn1nnnc1C(c1ccc(Cl)cc1)N1CCOCC1` (stereo not drawn), the Inhibition with Plasmodium falciparum [1] is 90%; in the test on Plasmodium falciparum [2], 79%; in the test with HepG2, 1%.

As for `Nc1nc(N)c2c(ccc3c2ccn3Cc2ccc(-c3ccccc3)cc2)n1`, the figures for the Inhibition in the test on Plasmodium falciparum [1], in the test on Plasmodium falciparum [2] and with HepG2 were 98%, 93% and 100%, respectively.

With `O=C(/C=C/c1ccc(Cl)c(Cl)c1)N1CCC(C(O)CN2CCC(c3c[nH]c4ccccc34)CC2)CC1.O=C(O)C(F)(F)F` (stereo not drawn), the Inhibition in the test with Plasmodium falciparum [1] is 99%; in the test with Plasmodium falciparum [2], 46%; in the test on HepG2, 14%.

As to `O=C(Nc1ccc(Cl)cc1)c1ccc(CN2CCCN(Cc3cccc(Cl)c3)CC2)cc1.O=C(O)C(F)(F)F`, the Inhibition in the test on Plasmodium falciparum [1] was found to be 96%; in the test with Plasmodium falciparum [2] it was 15%; in the test with HepG2, 53%.

For `COc1ccc(Nc2nc(N/N=C/c3cc(Br)ccc3O)nc(Nc3ccc([N+](=O)[O-])cc3)n2)cc1`, the Inhibition with Plasmodium falciparum [1] was found to be 97%; with Plasmodium falciparum [2], 37%; with HepG2, 27%.

On to `NC(=O)c1cnc2ccc(-c3cncs3)cc2c1Nc1ccc(F)c(Cl)c1`, for which the figures for the Inhibition in the test on Plasmodium falciparum [1], with Plasmodium falciparum [2] and with HepG2 were 97%, 99% and 3%, respectively.
